# Experimental data from article PMC7862700, “An all-to-all approach to the identification of sequence-specific readers for epigenetic DNA modifications on cytosine”.
# What was measured:
# Test in all cases: DAPPL (digital affinity profiling via proximity ligation, sequencing); 10 mM Tris-HCl pH 7.5, 50 mM NaCl, 1 mM DTT, 4% glycerol, room temperature, 30 min; GST-TFs on glutathione beads, 16-mer random dsDNA library, 0.1% formaldehyde crosslink after washing; high values mean tight binding
# Conditions in all cases: protein: recombinant; tags: N-terminal GST; dsDNA, one strand shown
# [1] = biological target: T1, FLI1 (Homo sapiens, UniProt Q01543 1-452)
# T1 sequence: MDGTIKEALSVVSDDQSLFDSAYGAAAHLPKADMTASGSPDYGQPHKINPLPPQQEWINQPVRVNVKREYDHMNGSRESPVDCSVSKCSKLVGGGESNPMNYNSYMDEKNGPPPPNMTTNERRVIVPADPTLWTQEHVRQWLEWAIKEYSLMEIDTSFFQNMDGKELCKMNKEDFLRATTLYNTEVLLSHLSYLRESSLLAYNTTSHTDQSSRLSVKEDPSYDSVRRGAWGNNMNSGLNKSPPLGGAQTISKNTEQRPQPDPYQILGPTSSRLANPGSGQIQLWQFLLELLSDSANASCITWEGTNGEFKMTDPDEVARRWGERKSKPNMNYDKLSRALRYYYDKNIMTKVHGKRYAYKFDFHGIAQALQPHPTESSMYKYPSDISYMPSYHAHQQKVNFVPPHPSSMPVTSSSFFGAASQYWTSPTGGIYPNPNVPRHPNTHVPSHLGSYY
# Outline: (§1)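 Beads coated with glutathione captured GST-fused human transcription factors that had been expressed in yeast, and the factors were then given DNA barcodes and pooled with a tag-only sample. The pools were incubated with 200 nmole of a random double-stranded 16-mer DNA library in Tris/NaCl/DTT/glycerol buffer for 30 min at room temperature, washed, crosslinked with 0.1% formaldehyde and proximity-ligated with BsaI/T4 ligase at 37 °C for 1 h. PCR amplification and Illumina NextSeq500 sequencing came last. Binding signal is each hexamer's read frequency for a factor divided by its frequency for the tag-only sample.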
# [2] = biological target: T2, ELK1 (Homo sapiens, UniProt P19419 1-428)
# T2 sequence: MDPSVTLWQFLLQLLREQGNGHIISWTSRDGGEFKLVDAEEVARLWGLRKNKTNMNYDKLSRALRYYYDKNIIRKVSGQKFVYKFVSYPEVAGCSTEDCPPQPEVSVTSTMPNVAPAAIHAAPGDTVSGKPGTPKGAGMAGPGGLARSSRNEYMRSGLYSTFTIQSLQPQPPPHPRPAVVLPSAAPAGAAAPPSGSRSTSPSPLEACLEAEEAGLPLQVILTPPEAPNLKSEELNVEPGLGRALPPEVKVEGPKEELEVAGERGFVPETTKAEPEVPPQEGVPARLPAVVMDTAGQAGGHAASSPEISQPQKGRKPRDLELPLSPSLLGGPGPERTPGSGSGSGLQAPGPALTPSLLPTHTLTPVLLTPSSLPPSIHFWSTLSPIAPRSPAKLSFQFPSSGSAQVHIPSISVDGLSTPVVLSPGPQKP
# Outline: as §1
# [3] = biological target: T3, GABPA (Homo sapiens, UniProt Q06546 1-454)
# T3 sequence: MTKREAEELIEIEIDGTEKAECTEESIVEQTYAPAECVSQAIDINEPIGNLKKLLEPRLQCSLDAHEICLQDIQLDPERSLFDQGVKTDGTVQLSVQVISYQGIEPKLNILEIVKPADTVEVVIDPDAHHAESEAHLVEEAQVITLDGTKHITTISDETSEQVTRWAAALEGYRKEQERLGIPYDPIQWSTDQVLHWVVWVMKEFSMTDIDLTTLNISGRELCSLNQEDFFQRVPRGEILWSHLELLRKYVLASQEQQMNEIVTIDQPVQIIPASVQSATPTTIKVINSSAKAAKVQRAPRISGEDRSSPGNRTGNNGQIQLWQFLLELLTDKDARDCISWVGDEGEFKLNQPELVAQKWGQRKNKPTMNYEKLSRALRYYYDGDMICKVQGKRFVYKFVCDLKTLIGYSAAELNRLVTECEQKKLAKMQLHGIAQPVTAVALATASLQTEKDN
# Outline: as §1
# [4] = biological target: T4, ERG (Homo sapiens, UniProt P11308 1-479)
# T4 sequence: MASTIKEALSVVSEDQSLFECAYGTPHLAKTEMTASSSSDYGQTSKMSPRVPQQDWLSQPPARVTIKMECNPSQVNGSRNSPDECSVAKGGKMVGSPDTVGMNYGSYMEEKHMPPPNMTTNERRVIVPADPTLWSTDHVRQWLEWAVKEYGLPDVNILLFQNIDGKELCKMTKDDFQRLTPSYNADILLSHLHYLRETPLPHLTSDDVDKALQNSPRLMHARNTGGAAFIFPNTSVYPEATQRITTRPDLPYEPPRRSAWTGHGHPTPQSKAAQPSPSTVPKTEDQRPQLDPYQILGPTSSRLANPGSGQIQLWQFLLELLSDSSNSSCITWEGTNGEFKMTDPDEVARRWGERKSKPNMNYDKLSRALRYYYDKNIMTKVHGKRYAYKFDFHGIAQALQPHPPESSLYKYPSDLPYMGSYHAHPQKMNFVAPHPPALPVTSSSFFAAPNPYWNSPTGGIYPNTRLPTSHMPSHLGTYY
# Outline: as §1
# [5] = biological target: ELF1 (Homo sapiens, UniProt P32519 1-619)
# Outline: as §1
# [6] = biological target: T5, EHF (Homo sapiens, UniProt Q9NZC4 1-300)
# T5 sequence: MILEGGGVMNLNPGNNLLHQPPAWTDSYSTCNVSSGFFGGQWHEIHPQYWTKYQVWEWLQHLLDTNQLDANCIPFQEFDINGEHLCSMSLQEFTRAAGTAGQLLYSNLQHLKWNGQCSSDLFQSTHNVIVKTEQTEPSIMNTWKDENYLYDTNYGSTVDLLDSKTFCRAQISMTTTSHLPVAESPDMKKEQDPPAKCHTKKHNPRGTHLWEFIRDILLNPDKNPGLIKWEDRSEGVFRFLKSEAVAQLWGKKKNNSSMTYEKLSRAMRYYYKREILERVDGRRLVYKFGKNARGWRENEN
# Outline: as §1
# [7] = biological target: SPI1 (Homo sapiens, UniProt P17947 1-270)
# Outline: as §1
# [8] = biological target: SPIB (Homo sapiens, UniProt Q01892 1-262)
# Outline: as §1
# [9] = biological target: T6, ELK3 (Homo sapiens, UniProt P41970 1-407)
# T6 sequence: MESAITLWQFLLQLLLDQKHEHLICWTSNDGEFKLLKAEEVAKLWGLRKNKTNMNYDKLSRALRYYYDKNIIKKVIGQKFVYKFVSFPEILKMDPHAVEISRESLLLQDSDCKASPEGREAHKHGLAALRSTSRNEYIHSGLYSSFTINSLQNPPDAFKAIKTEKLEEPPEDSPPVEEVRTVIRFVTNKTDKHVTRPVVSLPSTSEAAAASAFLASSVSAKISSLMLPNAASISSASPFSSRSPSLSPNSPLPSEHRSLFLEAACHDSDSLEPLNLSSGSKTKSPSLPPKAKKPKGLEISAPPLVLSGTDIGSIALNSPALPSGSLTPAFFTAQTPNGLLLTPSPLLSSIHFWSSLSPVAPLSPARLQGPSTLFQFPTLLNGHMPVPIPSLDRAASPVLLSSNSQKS
# Outline: as §1
# [10] = biological target: T7, FEV (Homo sapiens, UniProt Q99581 1-238)
# T7 sequence: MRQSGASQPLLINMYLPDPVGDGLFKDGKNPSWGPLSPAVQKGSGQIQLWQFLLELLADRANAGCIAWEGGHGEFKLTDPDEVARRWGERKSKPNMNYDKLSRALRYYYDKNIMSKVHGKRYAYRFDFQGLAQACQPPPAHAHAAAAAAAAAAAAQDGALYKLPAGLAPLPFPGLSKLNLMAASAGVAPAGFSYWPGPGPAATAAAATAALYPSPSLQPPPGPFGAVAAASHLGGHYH
# Outline: as §1
# [11] = biological target: ETV5 (Homo sapiens, UniProt P41161 1-510)
# Outline: as §1
# [12] = biological target: T8, SPIC (Homo sapiens, UniProt Q8N5J4 1-248)
# T8 sequence: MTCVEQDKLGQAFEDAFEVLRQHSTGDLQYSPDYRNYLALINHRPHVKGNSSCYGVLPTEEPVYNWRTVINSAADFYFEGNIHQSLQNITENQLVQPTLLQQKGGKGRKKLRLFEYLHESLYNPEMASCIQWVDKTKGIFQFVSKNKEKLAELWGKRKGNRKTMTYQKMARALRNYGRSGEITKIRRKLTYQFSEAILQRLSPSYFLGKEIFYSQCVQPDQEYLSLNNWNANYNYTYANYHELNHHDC
# Outline: as §1
# [13] = biological target: ELF4 (Homo sapiens, UniProt Q99607 1-663)
# Outline: as §1
# [14] = biological target: T9, ELK4 (Homo sapiens, UniProt P28324-2 1-405)
# T9 sequence: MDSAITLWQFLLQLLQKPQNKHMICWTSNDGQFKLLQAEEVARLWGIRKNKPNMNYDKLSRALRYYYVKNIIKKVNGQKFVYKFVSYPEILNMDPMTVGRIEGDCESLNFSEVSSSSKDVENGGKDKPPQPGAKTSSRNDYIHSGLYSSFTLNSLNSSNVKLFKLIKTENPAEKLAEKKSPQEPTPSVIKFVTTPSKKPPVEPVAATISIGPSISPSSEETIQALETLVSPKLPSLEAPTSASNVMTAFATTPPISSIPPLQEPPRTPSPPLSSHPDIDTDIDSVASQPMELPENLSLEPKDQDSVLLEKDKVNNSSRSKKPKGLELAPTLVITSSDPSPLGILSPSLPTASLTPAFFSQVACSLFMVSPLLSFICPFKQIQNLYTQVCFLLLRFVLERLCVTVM
# Outline: as §1
# [15] = biological target: T10, ETV2 (Homo sapiens, UniProt O00321 1-342)
# T10 sequence: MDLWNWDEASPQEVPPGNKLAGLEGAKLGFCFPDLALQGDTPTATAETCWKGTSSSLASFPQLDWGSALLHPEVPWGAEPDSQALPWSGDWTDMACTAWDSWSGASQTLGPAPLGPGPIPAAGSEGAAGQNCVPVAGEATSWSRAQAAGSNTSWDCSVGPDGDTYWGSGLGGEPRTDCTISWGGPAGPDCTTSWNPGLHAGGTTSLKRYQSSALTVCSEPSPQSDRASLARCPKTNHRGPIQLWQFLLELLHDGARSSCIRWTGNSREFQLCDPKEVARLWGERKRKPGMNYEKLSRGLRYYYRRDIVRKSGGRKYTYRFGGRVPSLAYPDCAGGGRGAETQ
# Outline: as §1
# [16] = biological target: T11, ELF3 (Homo sapiens, UniProt P78545 1-371)
# T11 sequence: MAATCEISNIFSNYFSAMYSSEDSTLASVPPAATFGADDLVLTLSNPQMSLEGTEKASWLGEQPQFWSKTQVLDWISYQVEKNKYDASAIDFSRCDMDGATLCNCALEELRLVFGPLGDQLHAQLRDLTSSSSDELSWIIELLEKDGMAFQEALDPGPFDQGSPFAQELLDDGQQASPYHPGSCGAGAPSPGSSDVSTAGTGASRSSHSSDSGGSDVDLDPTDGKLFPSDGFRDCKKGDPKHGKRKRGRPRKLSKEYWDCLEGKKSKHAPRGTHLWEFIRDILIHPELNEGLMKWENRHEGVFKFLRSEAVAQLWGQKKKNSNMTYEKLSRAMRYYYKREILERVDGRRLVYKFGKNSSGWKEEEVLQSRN
# Outline: as §1
# [17] = biological target: ETV1 (Homo sapiens, UniProt P50549 1-477)
# Outline: as §1
# ETV1, sequence (P50549 whole entry): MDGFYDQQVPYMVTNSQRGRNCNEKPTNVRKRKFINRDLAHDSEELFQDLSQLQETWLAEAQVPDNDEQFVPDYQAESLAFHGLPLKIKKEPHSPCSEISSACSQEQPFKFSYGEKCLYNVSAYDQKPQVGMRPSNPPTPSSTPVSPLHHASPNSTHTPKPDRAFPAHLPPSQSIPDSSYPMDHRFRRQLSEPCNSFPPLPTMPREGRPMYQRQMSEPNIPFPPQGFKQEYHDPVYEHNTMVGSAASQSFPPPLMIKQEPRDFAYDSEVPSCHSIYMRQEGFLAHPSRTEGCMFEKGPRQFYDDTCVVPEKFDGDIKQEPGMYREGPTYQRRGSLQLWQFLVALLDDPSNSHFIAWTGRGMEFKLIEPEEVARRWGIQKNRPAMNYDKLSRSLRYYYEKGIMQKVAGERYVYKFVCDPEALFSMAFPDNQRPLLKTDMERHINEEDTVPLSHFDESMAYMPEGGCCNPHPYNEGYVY
# ELF1, sequence (P32519 whole entry): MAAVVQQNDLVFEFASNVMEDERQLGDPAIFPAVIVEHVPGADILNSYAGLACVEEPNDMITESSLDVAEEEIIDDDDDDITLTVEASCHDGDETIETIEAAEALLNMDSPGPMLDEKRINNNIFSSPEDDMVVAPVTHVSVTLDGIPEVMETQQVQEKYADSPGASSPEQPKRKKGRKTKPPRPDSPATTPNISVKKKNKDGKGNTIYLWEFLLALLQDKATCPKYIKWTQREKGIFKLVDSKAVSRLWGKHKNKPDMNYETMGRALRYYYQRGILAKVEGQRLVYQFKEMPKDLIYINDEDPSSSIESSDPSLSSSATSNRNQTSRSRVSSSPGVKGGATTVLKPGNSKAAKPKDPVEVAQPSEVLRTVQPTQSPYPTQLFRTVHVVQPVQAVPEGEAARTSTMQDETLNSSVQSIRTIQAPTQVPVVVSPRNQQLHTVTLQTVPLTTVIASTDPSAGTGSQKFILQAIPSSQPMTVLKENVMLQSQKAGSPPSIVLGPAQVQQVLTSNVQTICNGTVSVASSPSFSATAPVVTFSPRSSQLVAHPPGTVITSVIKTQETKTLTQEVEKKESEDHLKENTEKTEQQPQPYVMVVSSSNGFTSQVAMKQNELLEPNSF
# SPIB, sequence (Q01892 whole entry): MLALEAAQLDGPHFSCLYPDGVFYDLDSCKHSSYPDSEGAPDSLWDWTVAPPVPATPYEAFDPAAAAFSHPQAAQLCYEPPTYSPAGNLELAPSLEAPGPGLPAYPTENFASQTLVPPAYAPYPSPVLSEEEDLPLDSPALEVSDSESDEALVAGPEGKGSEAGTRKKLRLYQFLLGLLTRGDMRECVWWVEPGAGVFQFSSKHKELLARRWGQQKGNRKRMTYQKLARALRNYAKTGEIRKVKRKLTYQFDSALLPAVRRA
# ELF4, sequence (Q99607 whole entry): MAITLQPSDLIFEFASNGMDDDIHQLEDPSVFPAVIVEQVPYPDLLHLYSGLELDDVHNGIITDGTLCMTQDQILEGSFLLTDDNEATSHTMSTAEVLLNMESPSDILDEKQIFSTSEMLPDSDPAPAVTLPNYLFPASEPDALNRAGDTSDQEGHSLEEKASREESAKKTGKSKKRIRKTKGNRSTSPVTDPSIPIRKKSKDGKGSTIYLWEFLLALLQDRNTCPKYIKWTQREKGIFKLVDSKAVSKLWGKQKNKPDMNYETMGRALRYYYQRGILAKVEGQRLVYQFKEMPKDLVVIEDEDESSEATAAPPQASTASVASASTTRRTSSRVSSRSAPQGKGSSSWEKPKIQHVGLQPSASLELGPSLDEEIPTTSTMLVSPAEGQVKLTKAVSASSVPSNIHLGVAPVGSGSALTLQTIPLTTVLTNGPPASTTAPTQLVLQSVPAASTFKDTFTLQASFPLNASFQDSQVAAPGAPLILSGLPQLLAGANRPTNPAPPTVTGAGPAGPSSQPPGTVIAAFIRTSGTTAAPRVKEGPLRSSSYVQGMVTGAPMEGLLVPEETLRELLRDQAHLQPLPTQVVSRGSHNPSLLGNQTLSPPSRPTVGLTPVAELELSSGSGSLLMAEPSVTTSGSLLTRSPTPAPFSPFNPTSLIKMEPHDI
# ETV5, sequence (P41161 whole entry): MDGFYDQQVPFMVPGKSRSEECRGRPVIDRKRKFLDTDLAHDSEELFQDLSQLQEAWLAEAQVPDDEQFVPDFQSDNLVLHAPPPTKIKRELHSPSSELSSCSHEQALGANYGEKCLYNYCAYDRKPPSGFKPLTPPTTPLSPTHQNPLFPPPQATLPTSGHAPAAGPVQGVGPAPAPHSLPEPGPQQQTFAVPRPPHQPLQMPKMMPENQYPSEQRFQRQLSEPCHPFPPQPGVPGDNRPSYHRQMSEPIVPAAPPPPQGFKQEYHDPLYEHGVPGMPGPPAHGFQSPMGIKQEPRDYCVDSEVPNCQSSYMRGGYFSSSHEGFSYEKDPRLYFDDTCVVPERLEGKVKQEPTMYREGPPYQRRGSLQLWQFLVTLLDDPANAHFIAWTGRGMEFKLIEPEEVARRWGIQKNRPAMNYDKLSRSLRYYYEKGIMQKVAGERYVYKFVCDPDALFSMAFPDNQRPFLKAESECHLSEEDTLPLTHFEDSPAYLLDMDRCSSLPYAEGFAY
Sequence,binding signal [1],binding signal [2],binding signal [3],binding signal [4],binding signal [5],binding signal [6],binding signal [7],binding signal [8],binding signal [9],binding signal [10],binding signal [11],binding signal [12],binding signal [13],binding signal [14],binding signal [15],binding signal [16],binding signal [17]
GAAACG,"1.17 fold enrichment (6-mer frequency, TF over GST control)","1.26 fold enrichment (6-mer frequency, TF over GST control)","1.2 fold enrichment (6-mer frequency, TF over GST control)","1.38 fold enrichment (6-mer frequency, TF over GST control)","1.18 fold enrichment (6-mer frequency, TF over GST control)","1.19 fold enrichment (6-mer frequency, TF over GST control)","1.17 fold enrichment (6-mer frequency, TF over GST control)","1.25 fold enrichment (6-mer frequency, TF over GST control)","1.27 fold enrichment (6-mer frequency, TF over GST control)","1.36 fold enrichment (6-mer frequency, TF over GST control)","1.21 fold enrichment (6-mer frequency, TF over GST control)","1.19 fold enrichment (6-mer frequency, TF over GST control)","1.14 fold enrichment (6-mer frequency, TF over GST control)","1.05 fold enrichment (6-mer frequency, TF over GST control)","1.28 fold enrichment (6-mer frequency, TF over GST control)","1.27 fold enrichment (6-mer frequency, TF over GST control)","1.29 fold enrichment (6-mer frequency, TF over GST control)"
GCTACA,"1.16 fold enrichment (6-mer frequency, TF over GST control)","1.07 fold enrichment (6-mer frequency, TF over GST control)","1.22 fold enrichment (6-mer frequency, TF over GST control)","1.13 fold enrichment (6-mer frequency, TF over GST control)","1.17 fold enrichment (6-mer frequency, TF over GST control)","1.21 fold enrichment (6-mer frequency, TF over GST control)","1.2 fold enrichment (6-mer frequency, TF over GST control)","1.24 fold enrichment (6-mer frequency, TF over GST control)","1.19 fold enrichment (6-mer frequency, TF over GST control)","1.22 fold enrichment (6-mer frequency, TF over GST control)","1.18 fold enrichment (6-mer frequency, TF over GST control)","1.33 fold enrichment (6-mer frequency, TF over GST control)","1.18 fold enrichment (6-mer frequency, TF over GST control)","1.24 fold enrichment (6-mer frequency, TF over GST control)","1.17 fold enrichment (6-mer frequency, TF over GST control)","1.27 fold enrichment (6-mer frequency, TF over GST control)","1.13 fold enrichment (6-mer frequency, TF over GST control)"
TGTGCA,"1 fold enrichment (6-mer frequency, TF over GST control)","1.09 fold enrichment (6-mer frequency, TF over GST control)","1.08 fold enrichment (6-mer frequency, TF over GST control)","1.16 fold enrichment (6-mer frequency, TF over GST control)","1.08 fold enrichment (6-mer frequency, TF over GST control)","1.14 fold enrichment (6-mer frequency, TF over GST control)","1.08 fold enrichment (6-mer frequency, TF over GST control)","1.18 fold enrichment (6-mer frequency, TF over GST control)",–,"1.1 fold enrichment (6-mer frequency, TF over GST control)","1.15 fold enrichment (6-mer frequency, TF over GST control)","1.38 fold enrichment (6-mer frequency, TF over GST control)","1.11 fold enrichment (6-mer frequency, TF over GST control)","1.09 fold enrichment (6-mer frequency, TF over GST control)","1.01 fold enrichment (6-mer frequency, TF over GST control)","1.09 fold enrichment (6-mer frequency, TF over GST control)","1.05 fold enrichment (6-mer frequency, TF over GST control)"
